# From PubChem BioAssay (NCATS)
# Inconclusive results are not listed. Entries that show only a call come without a potency. Active and inactive are the calls of the source. The call rests on the fitted dose curve; in most records, active means well fitted inhibition curve with a large enough effect; inconclusive means small, poorly fitted or top-dose-only effect; inactive means flat fitted curve, though single readings scatter.
# Molecular target: Calcium and integrin-binding protein 1 (Homo sapiens) (UniProt Q99828)
# Sequence (Q99828 whole entry, looked up): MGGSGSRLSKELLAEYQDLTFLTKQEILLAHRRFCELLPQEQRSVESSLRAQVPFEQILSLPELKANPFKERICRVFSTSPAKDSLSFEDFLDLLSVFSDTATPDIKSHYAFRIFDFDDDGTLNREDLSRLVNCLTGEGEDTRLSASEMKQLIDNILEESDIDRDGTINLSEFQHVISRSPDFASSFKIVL
# Test: Primary qHTS for Identification of Calcium Integrin Binding Protein 1 (CIB1) Competitor (AID 1508620);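 further: GST tagged CIB1 binding a fluorescein labelled alphaIIb integrin peptide tracer; top concentration of the series differs between compounds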
# Details: CIB1-GST / FITC-alphaIIb peptide fluorescence polarization; series mostly up to 57.7 µM
# How it was run: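 Fluorescence polarization competition: CIB1-GST (1 uM final) preincubated with compound 15 min at room temperature, then FITC-labeled alphaIIb peptide (100 nM final) added for another 15 min. Polarization read at Ex 480/Em 540.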
row,Structure (SMILES),Potency
1,O=C(CO)N1CCC(c2[nH]nc(-c3ccc(Cl)cc3)c2-c2ccncn2)CC1,inactive
2,O=C(O)CCNc1cc(N2CCc3ccccc3CC2)nc(-c2ccccn2)n1,inactive
3,O=S(=O)(NCCNCC=Cc1ccc(Br)cc1)c1cccc2cnccc12,inactive
4,C[C@@H]1CC=CC=CC=CC=C[C@@H](O[C@@H]2O[C@H](C)[C@@H](O)[C@H](N)[C@H]2O)C[C@@H]2O[C@](O)(C[C@@H](O)C[C@@H]3O[C@@H]3C=CC(=O)O1)C[C@H](O)[C@@H]2C(=O)O,inactive
5,Cc1ccc(NC(=O)c2ccc(CN3CCN(C)CC3)cc2)cc1Nc1nc(-c2cccnc2)cs1,inactive
6,CC1(C)C(N(O)C(=O)Nc2ccc(Cl)cc2)N(c2ccc(Cl)cc2)C(=O)N1CC(=O)NN=CC=Cc1ccc([N+](=O)[O-])o1 (stereo unspecified),inactive
7,Cn1cc(-c2ccc3nnc(Sc4ccc5ncccc5c4)n3n2)cn1,inactive
8,Nc1nc(Cl)nc2c1ncn2[C@@H]1O[C@H](CO)[C@@H](O)[C@H]1F,inactive
9,COc1cc2ncnc(Nc3cc(Br)c(O)c(Br)c3)c2cc1OC,inactive
10,CN1CC(=O)NC1=NC(=O)Nc1cccc(Cl)c1,inactive
11,COC(=O)Nc1ccc(-c2nc(N3CCOCC3)c3cnn(C4CCN(C(=O)OC)CC4)c3n2)cc1,inactive
12,CC(C)(O)CC(=O)NCCn1ccc2ncnc(Nc3ccc(Oc4cccc(C(F)(F)F)c4)c(Cl)c3)c21,inactive
13,COc1nccc(-c2c(-c3ccc(F)cc3)ncn2C2CCNCC2)n1,inactive
14,CCC(=O)OCC(=O)[C@@]1(OC(=O)CC)[C@@H](C)C[C@@H]2[C@H]3CCC4=CC(=O)C=C[C@]4(C)[C@@]3(F)[C@@H](O)C[C@@]21C,inactive
15,O=C(NC[C@H](O)CO)c1ccncc1Nc1ccc(I)cc1F,inactive
16,Nc1ccc(-c2ccc3ncc4ccc(=O)n(-c5cccc(C(F)(F)F)c5)c4c3c2)cn1,inactive
17,COc1c(C)c2c(c(O)c1CC=C(C)CCC(=O)OCCN1CCOCC1)C(=O)OC2,inactive
18,CC(=O)NCCC(=O)N[C@@H](CCC(N)=O)C(=O)N[C@@H](CO)C(=O)N[C@@H](CCC(N)=O)C(=O)N[C@@H](CCC(N)=O)C(=O)N[C@H](C(=O)N[C@@H](Cc1ccccc1)C(=O)N[C@]1(C)CCCCCCC=CCCC[C@@](C)(C(=O)N[C@@H](CCC(N)=O)C(=O)N[C@@H](CC(N)=O)C(N)=O)NC(=O)[C@H](CC(C)C)NC(=O)[C@H](CC(C)C)NC(=O)[C@@H](CCCNC(=N)N)NC(=O)[C@H](Cc2c[nH]c3ccccc23)NC(=O)[C@H](CC(C)C)NC(=O)[C@H](CC(N)=O)NC1=O)[C@H](C)O,inactive
19,CN1C(=O)C[C@H](C(=O)N[C@@H](Cc2cnc[nH]2)C(=O)N2CCC[C@@H]2C(N)=O)NC1=O,inactive
20,Cc1cn([C@@H]2C[C@@H](O)[C@H](CO)O2)c(=O)[nH]c1=O,inactive
21,CC[C@H](C=C[C@@H](C)[C@H]1CC[C@H]2[C@@H]3CC=C4C[C@@H](O)CC[C@]4(C)[C@@H]3CC[C@]12C)C(C)C,inactive
22,CC[C@H](C)n1cc(C)c2c(C(=O)NCc3c(C)cc(C)[nH]c3=O)cc(-c3ccc(N4CCNCC4)nc3)cc21,inactive
23,O=c1[nH]nc(OCCCc2ccc(Cl)cc2)c(NCc2cccnc2)c1Br,inactive
24,COc1c(C)cnc(Cn2cnc3c(Cl)nc(N)nc32)c1C,inactive
25,Cc1nc(NC(=O)N2CCC[C@@H]2C(N)=O)sc1-c1csc(C(C)(C)C)n1,inactive
26,CC1(C)OC2CC3C4CC(F)C5=CC(=O)C=CC5(C)C4C(O)CC3(C)[C@]2(C(=O)CO)O1 (stereo partly specified),inactive
